# From PubChem BioAssay
# Calls of active or inactive are those of the source. Unless noted, how the calls were made is not given here.
# Experiments:
# [1] = compound effects on lung adenocarcinoma cell viability – A549, calcein-AM fluorescence, 48 h, basal, profiling panel (AID 1162); conditions: higher = more signal; further: test concentration not given here
# [2] = compound effects on differentiated 3T3-L1 adipocyte viability – cell-based, 3T3-L1 adipocytes, calcein-AM fluorescence, 48 h, basal, profiling panel (AID 1163); conditions: 3T3-L1 adipocytes viability, higher = more signal; further: test concentration not given here
# [3] = compound effects on hepatocellular carcinoma cell viability – HepG2, calcein-AM fluorescence, 48 h, basal, profiling panel (AID 1164); conditions: higher = more signal; further: test concentration not given here
# [4] = compound effects on multiple myeloma cell viability – MM1S, calcein-AM fluorescence, 48 h, basal, profiling panel (AID 1165); conditions: higher = more signal; further: test concentration not given here
# [5] = calcein-AM signal in unstimulated myeloma cells – cell-based, calcein-AM fluorescence, 48 h, PK04 Diversity Set, profiling panel (AID 1166); conditions: RPMI8226 myeloma viability, higher = more signal;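 further: cells grown under basal conditions without added stimulus; test concentration not given here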
# [6] = JC-1 mitochondrial signal, unstimulated HepG2 cells – cell-based, JC-1 fluorescence, 24 h, 100 nL compound, profiling panel (AID 1167); conditions: HepG2 mitochondrial potential, higher = more signal; further: test concentration not given here
# [7] = JC-1 mitochondrial signal, unstimulated adipocytes – cell-based, JC-1 fluorescence, 3T3-L1 adipocytes, 24 h, 100 nL compound, profiling panel (AID 1168); conditions: JC-1 mitochondrial fluorescence, higher = more signal, called active from +8 up or from −8 down; further: test concentration not given here
# [8] = JC-1 mitochondrial signal, unstimulated myeloma cells – cell-based, JC-1 fluorescence, RPMI8226, 24 h, 100 nL compound, profiling panel (AID 1169); conditions: JC-1 mitochondrial potential fluorescence, higher = more signal; further: test concentration not given here
# [9] = JC-1 mitochondrial signal, unstimulated MM1S myeloma – cell-based, JC-1 fluorescence, 24 h, 100 nL compound, profiling panel (AID 1170); conditions: MM1S mitochondrial potential, higher = more signal; further: test concentration not given here
# [10] = resazurin metabolic signal in A549 cells – cell-based, resazurin fluorescence, 24 h, PK04 Diversity Set, profiling panel (AID 1171); conditions: A549 viability, higher = more signal, called active from +8 up or from −8 down; further: test concentration not given here
# [11] = resazurin metabolic signal in HepG2 cells – cell-based, resazurin fluorescence, 24 h, PK04 Diversity Set, profiling panel (AID 1172); conditions: HepG2 viability, higher = more signal; further: test concentration not given here
# [12] = budding yeast growth changes without added modifier – OD600, strain BY4716, 24 h, basal condition, primary screen (AID 1173); conditions: S. cerevisiae BY4716 growth, OD600, 24 h; higher = more signal, called active from +8 up or from −8 down
# [13] = viability profiling in MM1S myeloma cells – cell-based, resazurin fluorescence, basal, 24 h, PK04 Diversity Set, profiling panel (AID 1174); conditions: higher = more signal, called active from +8 up or from −8 down; further: test concentration not given here
# [14] = target: Dihydroorotate dehydrogenase (quinone), mitochondrial (Plasmodium falciparum (isolate 3D7)) (UniProt Q08210); test: inhibition of P. falciparum DHODH – biochemical, C-terminal His tag, absorbance 600 nm, primary screen (AID 1175); conditions: PfDHODH enzyme, DCIP absorbance 600 nm; higher = more signal, called active from +8 up or from −8 down;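 further: recombinant parasite enzyme with a five histidine tag at its C terminus; test concentration not given here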
# [15] = inhibition of PAO1 biofilm formation – strain PAO1, LB-PBS medium, absorbance 600 nm, primary screen (AID 1176); further: test concentration not given here; conditions: P. aeruginosa PAO1 growth/biofilm, A600, 12 h; higher = more signal
# [16] = growth modulation of vineyard yeast isolate – strain RM11-1a, OD600, basal, 24 h, primary screen (AID 1177);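 further: cultures grown under basal conditions with no added stressor; test concentration not given here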; conditions: S. cerevisiae RM11-1a growth, OD600, 24 h; higher = more signal, called active from +8 up or from −8 down
# [17] = growth of efflux-deficient E. coli DRC39 – strain DRC39, OD650, 24 h, E. coli filamentation inducers, primary screen (AID 1178);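 further: growth measured as culture turbidity by optical density at 650 nm; test concentration not given here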; conditions: E. coli DRC39 acrAB, higher = more signal, called active from +8 up or from −8 down
# [18] = growth of efflux-deficient E. coli DRC39 – strain DRC39, OD650, 48 h, E. coli filamentation inducers, primary screen (AID 1179);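 further: screen aims at cell division blockers that make cells filament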; conditions: E. coli DRC39 delta-acrAB growth, higher = more signal, called active from +8 up or from −8 down
# [19] = viability profiling in RPMI8226 myeloma cells – cell-based, resazurin fluorescence, basal, 24 h, PK04 Diversity Set, profiling panel (AID 1180); conditions: higher = more signal;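 further: RPMI8826 multiple myeloma cell line at 5000 cells per well; test concentration not given here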
# [20] = target: E3 ubiquitin-protein ligase XIAP (Homo sapiens) (UniProt P98170); test: small molecules binding XIAP protein – biophysical, small-molecule microarray, fluorescence 635 nm, primary screen (AID 1181); conditions: higher = more signal;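 further: score merges 667 nm emission and signal to noise over triplicate slides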
# Sequence of E3 ubiquitin-protein ligase XIAP (Homo sapiens) (P98170 whole entry, looked up): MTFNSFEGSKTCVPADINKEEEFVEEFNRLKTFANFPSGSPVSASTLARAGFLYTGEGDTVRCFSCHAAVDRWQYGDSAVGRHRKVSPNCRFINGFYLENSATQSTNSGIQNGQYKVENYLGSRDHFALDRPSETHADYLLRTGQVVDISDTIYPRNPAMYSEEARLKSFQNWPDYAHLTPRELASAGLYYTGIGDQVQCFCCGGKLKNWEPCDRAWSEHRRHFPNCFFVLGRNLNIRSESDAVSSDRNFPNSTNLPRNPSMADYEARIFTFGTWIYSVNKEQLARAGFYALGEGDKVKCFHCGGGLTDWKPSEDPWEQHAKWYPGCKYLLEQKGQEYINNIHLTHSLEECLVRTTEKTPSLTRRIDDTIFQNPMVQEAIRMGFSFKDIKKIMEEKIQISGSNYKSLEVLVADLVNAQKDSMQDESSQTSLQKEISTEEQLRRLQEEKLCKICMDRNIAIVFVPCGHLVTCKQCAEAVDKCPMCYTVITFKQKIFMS
# Sequence of Dihydroorotate dehydrogenase (quinone), mitochondrial (Plasmodium falciparum (isolate 3D7)) (Q08210 whole entry, looked up): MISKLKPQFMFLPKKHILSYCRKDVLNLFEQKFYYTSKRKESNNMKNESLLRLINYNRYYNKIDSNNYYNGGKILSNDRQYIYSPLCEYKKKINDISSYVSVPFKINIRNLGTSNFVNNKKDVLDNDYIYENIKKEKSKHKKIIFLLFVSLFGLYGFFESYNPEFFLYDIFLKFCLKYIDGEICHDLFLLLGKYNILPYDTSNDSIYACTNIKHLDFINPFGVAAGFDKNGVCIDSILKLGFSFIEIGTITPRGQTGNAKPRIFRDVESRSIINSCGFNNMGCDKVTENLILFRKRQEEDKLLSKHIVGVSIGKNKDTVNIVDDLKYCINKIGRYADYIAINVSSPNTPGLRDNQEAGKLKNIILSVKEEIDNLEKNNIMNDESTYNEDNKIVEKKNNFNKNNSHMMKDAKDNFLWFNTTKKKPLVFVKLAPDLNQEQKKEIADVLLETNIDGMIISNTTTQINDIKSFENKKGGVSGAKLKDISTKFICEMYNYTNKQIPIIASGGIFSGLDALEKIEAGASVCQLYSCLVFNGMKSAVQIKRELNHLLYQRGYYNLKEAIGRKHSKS
smiles,measurement,setting,value
CCCCC(O)C1C=CC2C(=O)N(c3ccccc3)C(=O)C2N1Nc1ccc([N+](=O)[O-])cc1 (stereo not given),z-score,[1],0.286
same,z-score,[2],-0.229
same,z-score,[3],0.0784
same,z-score,[4],-0.72
same,z-score,[5],-0.438
same,z-score,[6],-0.573
same,z-score,[7],-1.08 (inactive)
same,z-score,[8],-0.147
same,z-score,[9],-0.745
same,z-score,[10],0.113 (inactive)
same,z-score,[11],0.172
same,z-score,[12],-0.485 (inactive)
same,z-score,[13],0.519 (inactive)
same,composite z-score,[14],0.0188 (inactive)
same,z-score,[15],1.03 (inactive)
same,z-score,[16],-0.385 (inactive)
same,z-score,[17],0.356 (inactive)
same,z-score,[18],0.282 (inactive)
same,z-score,[19],-0.354
same,composite z-score,[20],-0.156
O=C(NCCN1CCOCC1)[C@@H]1c2ccccc2C(=O)N(Cc2ccc(OC(F)(F)F)cc2)[C@H]1c1ccc(CO)cc1,z-score,[1],3.01
same,z-score,[2],1.04
same,z-score,[3],0.113
same,z-score,[4],0.0559
same,z-score,[5],-0.231
same,z-score,[6],2.31
same,z-score,[7],0.229 (inactive)
same,z-score,[8],1.04
same,z-score,[9],0.745
same,z-score,[10],0.614 (inactive)
same,z-score,[11],-0.129
same,z-score,[12],-0.559 (inactive)
same,z-score,[13],0.0245 (inactive)
same,composite z-score,[14],-0.0449 (inactive)
same,z-score,[15],0.925 (inactive)
same,z-score,[16],-0.449 (inactive)
same,z-score,[17],0.248 (inactive)
same,z-score,[18],-0.322 (inactive)
same,z-score,[19],0.546
same,composite z-score,[20],0.0151
O=C1NC(=O)C2C1C=CC(C(O)c1ccc(B(O)O)cc1)N2Nc1ccc(Cl)cc1Cl (stereo not given),z-score,[1],-0.591
same,z-score,[2],-1.33
same,z-score,[3],-1.19
same,z-score,[4],-1.62
same,z-score,[5],-1.58
same,z-score,[6],-1.75
same,z-score,[7],-1.12 (inactive)
same,z-score,[8],0.482
same,z-score,[9],-0.682
same,z-score,[10],-0.616 (inactive)
same,z-score,[11],-1.97
same,z-score,[12],-7.76 (inactive)
same,z-score,[13],-1.19 (inactive)
same,composite z-score,[14],-0.0575 (inactive)
same,z-score,[15],1.29 (inactive)
same,z-score,[16],1.48 (inactive)
same,z-score,[17],0.0436 (inactive)
same,z-score,[18],-1.52 (inactive)
same,z-score,[19],-1.78
same,composite z-score,[20],0.0049
CC(C)[Si](C#CCCc1ccccc1)(O[C@H](c1ccccc1)c1cn(Cc2ccccc2)nn1)C(C)C,z-score,[1],-0.865
same,z-score,[2],0.254
same,z-score,[3],-1.01
same,z-score,[4],-0.505
same,z-score,[5],-0.297
same,z-score,[6],0.907
same,z-score,[7],-0.979 (inactive)
same,z-score,[8],-0.631
same,z-score,[9],-1.08
same,z-score,[10],1.43 (inactive)
same,z-score,[11],1.5
same,z-score,[12],-8.07 (active)
same,z-score,[13],-0.016 (inactive)
same,composite z-score,[14],-0.262 (inactive)
same,z-score,[15],-0.206 (inactive)
same,z-score,[16],0.129 (inactive)
same,z-score,[17],-0.0409 (inactive)
same,z-score,[18],0.451 (inactive)
same,z-score,[19],-0.052
same,composite z-score,[20],-0.0117
C[C@@H]1NC(=O)C([C@@H](C)OCc2ccccc2)NC(=O)[C@@]23C(=O)N[C@@H](Cc4ccccc4)C2[C@H](C)[C@@]2(C)O[C@H]2C3/C=C/C/C=C\CNC1=O (stereo not given in full),z-score,[1],-0.405
same,z-score,[2],0.387
same,z-score,[3],-0.448
same,z-score,[4],-0.129
same,z-score,[5],-1.1
same,z-score,[6],-0.121
same,z-score,[7],0.782 (inactive)
same,z-score,[8],0.514
same,z-score,[9],0.186
same,z-score,[10],-0.0746 (inactive)
same,z-score,[11],-0.847
same,z-score,[12],-0.399 (inactive)
same,z-score,[13],0.026 (inactive)
same,composite z-score,[14],-0.0288 (inactive)
same,z-score,[15],0.625 (inactive)
same,z-score,[16],0.533 (inactive)
same,z-score,[17],-0.602 (inactive)
same,z-score,[18],-0.426 (inactive)
same,z-score,[19],-0.104
same,composite z-score,[20],-0.291
